Source: PubChem BioAssay AID2702 (National Center for Advancing Translational Sciences (NCATS), 2010)
Calls of active or inactive are those of the source.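 How the source made its calls: active means compounds blocking 15-hLO-2 with IC50 at or below the top tested dose, none here; inactive means the rest.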

target: Polyunsaturated fatty acid lipoxygenase ALOX15B (Homo sapiens) (UniProt O15296); assay: Cuvette-Based Assay fo Inhibitors of 15-hLO-2 (15-human lipoxygenase 2); conditions: purified 15hLO-2, arachidonic acid, UV 234 nm cuvette
Protocol: Human lipoxygenase 15hLO-2 is a member of the closely related lipoxygenase family of enzymes which catalyze the site-specific oxidation of arachidonic acid to various hormone precursor molecules and as such is a candidate for drug development in a variety of disease areas, such as cancer and inflammation. Inhibition of 15hLO-2 activity was screened by utilizing arachidonic acid as a substrate. The extent of hydroperoxide product formation was measured by a secondary chromogenic reaction in which xylenol orange (XO, Sigma-Aldrich, cat. number 39,818-7) reacts with the ferric ions produced from the reaction between the hydroperoxide and ferrous ions. The Fe(III)-XO complex is characterized with red-shifted absorbance at 560 nm. A purified preparation of human 15hLO-2 was supplied by Professor Ted Holman, University of California, Santa Cruz. This assay is includes some confirmation and follow-up compounds for related primary screening assay AID 881. Assay Provider: Holman, T.R., University of California, Santa Cruz Screening Center PI: Austin, Christopher P. Screening Center: NIH Chemical Genomics Center
For control experiments, 2 mL of substrate buffer (7 uM arachidonic acid / 25 mM HEPES / 0.01% (v/v) Triton X-100, pH 7.5) was aliquoted in a cuvette with a magnetic stir bar. After equilibrium was ensured, an aliquot of inhibitor solvent was added (DMSO or MeOH), and equilibrium was once again assured. The reaction was started by adding enzyme to the cuvette and the reaction was followed until completed. The inhibition experiments were performed as above, except the actual inhibitory compound was added instead of vehicle. To achieve an IC50, typically 5 concentrations of the inhibitor were studied. If the inhibitor concentration was constant, then five different reaction volumes were used. Step \ Parameter \ Value \ Description 1; UV-Vis; 234 nm; Equilibration 2; Reagent; 2 mL; Substrate buffer 3; UV-Vis; 234 nm; Equilibration 4; Reagent; varies; Compound 5; UV-Vis; 234 nm; Equilibration 6; Reagent; 50-200 nM; Enzyme 15hLO-2 7; UV-Vis; 234 nm; Enzymatic reaction Step \ Notes 1. Blank cuvette to air. 2. 7 uM AA, 25 mM HEPES, 0.01% Triton X-100, pH 7.5. 3. No change in absorbance ensured. 4. Compound vehicle or compound in various concentrations depending on potency. 5. No change in absorbance ensured. 6. Enzyme concentration to achieve reaction rate between 0.02 and 0.04 AU/s. 7. Enzymatic reaction visualized until completion.

Sequence of Polyunsaturated fatty acid lipoxygenase ALOX15B (Homo sapiens) (O15296 whole entry, looked up): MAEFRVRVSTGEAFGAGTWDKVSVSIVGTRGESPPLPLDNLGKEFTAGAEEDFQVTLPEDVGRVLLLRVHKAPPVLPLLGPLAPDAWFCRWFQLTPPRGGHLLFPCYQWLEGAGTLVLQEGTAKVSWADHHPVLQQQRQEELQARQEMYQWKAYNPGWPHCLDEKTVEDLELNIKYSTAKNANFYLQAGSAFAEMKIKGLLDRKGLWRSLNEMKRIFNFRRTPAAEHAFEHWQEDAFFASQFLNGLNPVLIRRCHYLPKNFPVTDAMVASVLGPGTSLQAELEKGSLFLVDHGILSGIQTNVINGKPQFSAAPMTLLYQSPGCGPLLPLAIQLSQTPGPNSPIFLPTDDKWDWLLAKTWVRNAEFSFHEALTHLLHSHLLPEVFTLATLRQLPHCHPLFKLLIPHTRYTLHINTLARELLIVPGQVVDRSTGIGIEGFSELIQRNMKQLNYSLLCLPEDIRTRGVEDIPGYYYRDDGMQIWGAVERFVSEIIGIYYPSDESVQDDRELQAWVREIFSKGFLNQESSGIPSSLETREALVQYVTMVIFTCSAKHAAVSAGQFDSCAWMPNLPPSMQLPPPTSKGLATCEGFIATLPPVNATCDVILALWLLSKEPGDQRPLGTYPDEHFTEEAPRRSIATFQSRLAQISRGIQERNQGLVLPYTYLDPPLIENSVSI

outcome, inactive:
O=C(OCC#CCSc1nnc(-c2cccc3ccccc23)o1)c1cccs1, O=C(OCC#CCSc1nnc(-c2cccc3ccccc23)o1)c1ccc(F)cc1, O=C(OCC#CCSc1nnc(-c2cccc3ccccc23)o1)c1cc2ccccc2o1, CC(=O)N1CCN(c2ccc(NCc3ccc4c(c3)OCO4)cc2)CC1, O=C1c2ccccc2NC(c2ccc(-c3cccc(Cl)c3)o2)N1O (configuration not stated), COc1cccc(CNc2ccc(N3CCCCC3)cc2)c1OC, CC(C)Nc1oc(-c2cccc3ccccc23)nc1C#N
